High-throughput results (PubChem BioAssay)
CYP2C19 inhib: inhibitors of human CYP2C19; P33261; CYP2C19 Supersomes, luciferin-H EGE luminescence, 30 min; inhibition, % at 5 µM; actives 21% (n = 96,000);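 active = CYP2C19 inhibition above a set limit at 5 µM in the primary screen, cut at about 50% in these data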
PostGolgi yeast: growth inhibition of a yeast mutant, post-Golgi transport screen. post-Golgi transport phenotypic cell assay. inhibition, % at 10 µM. actives 0.9% (n = 98,000). AID 739;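 also: yeast cells grown in 1536-well plates; yeast grown about 18 h at 30C before absorbance read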
CYP2C19 act: activators of human cytochrome P450 2C19; P33261; recombinant CYP2C19, luciferin-H EGE luminescence; stronger effect = higher value; 0 = fully inhibited enzyme, 1 = untreated enzyme; activation factor at 5 µM; 96,000 tested, under 10 active; AID 1025;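 active = activation factor of at least 2 at 5 µM in the primary screen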
CYP2C9 act: activators of human CYP2C9. actives 1.4% (n = 96,000). P11712. recombinant CYP2C9, luciferin-H conversion, luminescence; stronger effect = higher value; factor 1 = untreated enzyme, 0 = blocked. activation factor at 5 µM. AID 1024;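 active = activation factor of 2 or more for CYP2C9 at a 5 µM dose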
Target sequence (P11712 whole entry, looked up): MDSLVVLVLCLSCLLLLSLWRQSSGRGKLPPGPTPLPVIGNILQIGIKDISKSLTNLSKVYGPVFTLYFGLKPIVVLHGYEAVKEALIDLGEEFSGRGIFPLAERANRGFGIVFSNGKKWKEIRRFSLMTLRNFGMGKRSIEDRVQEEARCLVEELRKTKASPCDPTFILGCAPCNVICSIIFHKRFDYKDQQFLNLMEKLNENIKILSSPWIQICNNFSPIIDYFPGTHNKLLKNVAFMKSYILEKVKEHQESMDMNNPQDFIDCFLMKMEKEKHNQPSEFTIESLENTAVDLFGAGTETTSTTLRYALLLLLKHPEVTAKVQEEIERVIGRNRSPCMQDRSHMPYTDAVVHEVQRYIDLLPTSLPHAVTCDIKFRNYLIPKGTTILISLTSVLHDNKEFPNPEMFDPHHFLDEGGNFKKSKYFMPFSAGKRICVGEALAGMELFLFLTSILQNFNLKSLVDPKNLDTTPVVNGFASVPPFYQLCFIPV
CYP2C9 inh: inhibitors of human CYP2C9. P11712. CYP2C9 Supersomes, luciferin-H conversion, luminescence. inhibition, % at 5 µM. actives 20% (n = 96,000). AID 777;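 active = blocking of liver enzyme CYP2C9 beyond about 50% at 5 µM, limit read from the data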
PostGolgi ctrl: yeast control strain growth, post-Golgi counter-screen; actives 5% (n = 98,000); AID 738; inhibition, % at 10 µM; efflux-deficient yeast background strain, growth absorbance A615, 16 h
A number is an active result; 0 = inactive; - = no result shown. Rows were chosen to be rich in hits. Some 32% of all compounds tested hit in one or more screens of this group. Rule as the data show it, unless noted: active = inhibition above about 30%; inactive = the rest.

SMILES	CYP2C19 inhib	PostGolgi yeast	CYP2C19 act	CYP2C9 act	CYP2C9 inh	PostGolgi ctrl
CCC(=O)N1CCc2cc(S(=O)(=O)NC(CC(C)C)C(=O)N3CCc4ccccc43)ccc21 (stereo not drawn)	52	0	0	0	0	0
CCCC(=O)Nc1ccc(NC(=O)c2ccco2)c(OC)c1	0	0	0	0	71	0
Cc1ccc(NC(=S)NC(=O)c2c(-c3ccccc3Cl)noc2C)cc1	0	0	0	0	0	0
CCN(CC)c1nc(C)c2c(c1C#N)CC(C)(C)OC2	0	0	0	0	0	0
N=c1n(CCN2CCCCC2)c2ccccc2n1CC(O)c1ccc(Cl)c(Cl)c1 (stereo not drawn)	0	0	0	0	82	0
COc1ccc(CC/C(=N\O)C2(O)CCCCC2)cc1	58	0	0	0	70	0
Cc1csc(SCc2c(C(=O)O)oc3ccccc23)n1	-	0	-	-	-	0
COc1ccc(NC(=O)C2CCCCN2CC(=O)OCc2ccccc2)cc1OC (stereo not drawn)	66.6	0	0	0	62.5	0
CC(C)CCSc1nc(N)c(C#N)cc1C#N	0	0	0	0	0	0
O=C(c1cccc(Cl)c1)N1CCN(C2CCCCCC2)CC1	0	0	0	0	0	0
COc1ccc2[nH]c(=O)c(COC(=O)c3ccco3)cc2c1	0	0	0	0	0	0
O=C(C1CCC(=O)N1C1CCCCC1)N1CCN(c2ccc(F)cc2)CC1 (stereo not drawn)	0	0	0	0	0	0
CC(C)CCn1c(Cl)nc2c1c(=O)n(C)c(=O)n2C	55	0	0	0	0	0
O=C(C(Cc1ccccc1)n1cccc1)N1CCc2ccccc21 (stereo not drawn)	0	0	0	0	0	0
Cc1sc2nc(NCCO)[nH]c(=O)c2c1C	0	0	0	0	0	0
C=CCc1c(C)nc(C)nc1N/N=C/c1ccc(N(C)C)cc1	0	0	0	0	0	0
COc1cc(NC(=O)C2CCCCC2)c2ncccc2c1	0	0	0	2.1	0	0
CC1(C)CC(=O)C2=C(C1)NC(=O)CC2c1cccc(F)c1 (stereo not drawn)	0	0	0	0	0	0
O=C1NCCN1C(=O)C12CC3CC(CC(C3)C1)C2	0	0	0	0	0	0
CCOC(=O)N1CCN(C(=O)c2ccc(CN(c3ccccc3)S(C)(=O)=O)cc2)CC1	0	0	0	0	54	0
Cc1cc(C)n(-c2nc3ccccc3nc2N2CCCCCC2)n1	75.2	0	0	0	0	38.9
CCC(CC)NC(=O)Cc1ccccc1[N+](=O)[O-]	0	0	0	0	0	0
CC(C)(C)C(=O)Cn1ncc(NC2CC2)c(Br)c1=O	62	0	0	0	0	0
Cc1ccc(NC(=O)CCSc2nnc3ccccn23)cc1	55	0	0	0	0	0
Cc1ccc(C(=O)Nc2ccc(S(=O)(=O)N3CCc4ccccc43)cc2)o1	0	0	0	0	74	0
SMILES	CYP2C19 inhib	PostGolgi yeast	CYP2C19 act	CYP2C9 act	CYP2C9 inh	PostGolgi ctrl
O=C(CN1C(=O)NC2(CCc3ccccc32)C1=O)Nc1cc(C(F)(F)F)ccc1N1CCOCC1 (stereo not drawn)	0	-	0	0	89	-
Cc1nc(N2CCC(C)CC2)c2c(C)c(C(=O)O)sc2n1	0	0	0	0	0	0
Cc1cc(OCC[N+]2(C)CCCCC2)nc2ccccc12	0	0	0	0	0	0
CCCCOc1ncnc2c1[nH]c1ccc(F)cc12	0	0	0	0	0	0
O=c1[nH]c2ccccc2n2c(-c3ccncc3)nnc12	0	0	0	0	0	0
CC1(C)C(=O)Nc2ccccc2N1C(=O)COc1ncnc2c(Cl)cc(Cl)cc12	77	0	0	0	0	0
Cc1ccc(/C=c2\sc3n(c2=O)CN(c2cccc(Br)c2)CN=3)o1	0	0	0	0	0	0
Cc1ccc(NS(=O)(=O)c2ccc(NS(=O)(=O)c3cccs3)cc2)cc1	0	0	0	0	87	0
COC(=O)c1ccccc1NC(=O)Cn1c(=O)oc2ccc(Cl)cc21	74	0	0	0	0	0
N#Cc1c(NC(=O)c2ccc(-c3ccccc3[N+](=O)[O-])o2)sc2c1CCCC2	0	0	0	0	99	0
O=C(CN1CCC(n2nnc3cc(F)ccc32)CC1)N1CCCc2ccccc21	65.9	0	0	0	0	0
COc1ccc(C(C(=O)NC2CCCC2)N(Cc2ccc(C)cc2)C(=O)c2ccn[nH]2)cc1OC (stereo not drawn)	0	0	0	0	0	0
O=C(NCc1ccccn1)c1ccc(Cn2cc(Br)cn2)o1	0	0	0	0	0	0
CCc1ccc(NC(=O)N(CCCN2CCOCC2)Cc2cccs2)cc1	0	0	0	0	59	0
COc1ccc(NC(=O)NCc2ccncc2)c(OC)c1	0	0	0	0	0	0
COc1ccc(N(C)S(=O)(=O)c2cccc3cccnc23)c(OC)c1	60	0	0	0	0	0
O=C(NC1CCCc2ccccc21)C1CCC(CNS(=O)(=O)c2cccc3nsnc23)CC1 (stereo not drawn)	0	0	0	0	0	0
CCOC(=O)C1=C(C)NC2=C(C(=O)CCC2)C1c1cc(OC)ccc1OC (stereo not drawn)	79.2	0	0	0	88.4	0
CC1CCN(C(=O)C2Cc3ccccc3CN2S(=O)(=O)c2ccc(F)cc2)CC1 (stereo not drawn)	0	0	0	0	0	0
CCOc1ccc(C(NC(=O)c2ccco2)c2ccc(OC)c(OC)c2)cc1 (stereo not drawn)	0	0	0	0	0	0
CCNC(=O)c1ccccc1NC(=O)c1cccc(S(=O)(=O)N2CCC(C)CC2)c1	59	0	0	0	68	0
CCn1nc(C)c(/C=N/NC(=O)c2ccc3c(c2)c(C)c(C)n3Cc2ccccc2)c1C	85.6	0	0	0	88.9	0
Cc1ccc(N(C(=O)Nc2ccccc2)C2=NCC(C)S2)cc1 (stereo not drawn)	71	0	0	0	86	0
COc1cccc(-c2nc(CS(=O)(=O)CC(=O)NCCCN3CCc4ccccc4C3)c(C)o2)c1	0	0	0	0	0	0
COc1ccc(CNC(=O)c2cccs2)cc1	94	0	0	0	0	0
SMILES	CYP2C19 inhib	PostGolgi yeast	CYP2C19 act	CYP2C9 act	CYP2C9 inh	PostGolgi ctrl
COC(=O)c1ccc(N2CCN(C)CC2)c(NC(=O)c2cc3ccccc3o2)c1	0	0	0	0	0	0
CSc1nc(N)nc(SCC(=O)C23CC4CC(CC(C4)C2)C3)c1C#N	-	0	-	-	-	60
CCOC(=O)Cn1nnnc1C(CC)N(Cc1cccs1)Cc1cc2cc(C)ccc2[nH]c1=O (stereo not drawn)	95	0	0	0	85	0
O=c1[nH]c2cc3c(cc2cc1C(c1nnnn1CC1CCCO1)N1CCCC1)OCO3 (stereo not drawn)	0	0	0	0	0	0
Cn1cc(S(=O)(=O)NCc2cccs2)c(=O)n(C)c1=O	0	0	0	0	0	0
CC(=O)c1ccc(NC(=O)c2ccc(S(=O)(=O)N3CCCC3)cc2)cc1	0	0	0	0	0	0
